Inconclusive results are not listed. A structure can be active in one record and inactive in another. Activity calls are given as the source filed them. The calls were made as follows, unless noted: active = hit-call score of the fitted dose curve at least 0.9, where 1 is the maximum; inactive = score below 0.9.
What was measured:
[1] = CCTE_Shafer_MEA_dev_bursting_electrodes_number: CCTE's Neural Network Formation Assay for Number of Bursting Electrodes, Shafer Lab (AID 2284043; active = hit-call score of the fitted dose curve at least 0.9, where 1 is the maximum;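 as to AC50: potency is for loss of bursting electrodes relative to DMSO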)
Summary of the method: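 Number of electrodes reaching ≥1 burst every 2 min was recorded at DIV 5, 7, 9 and 12 and collapsed as trapezoidal area under the curve. Cultures were rat cortical neurons on MEA plates, dosed continuously from plating with medium and treatment refreshed on DIV 5 and 9.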

[2] = CCTE_Shafer_MEA_dev_burst_duration_mean: CCTE's Neural Network Formation Assay for Mean Burst Duration, Shafer Lab (AID 2284045);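 as to AC50: curve fitted for loss meaning shorter burst duration than DMSO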
Summary of the method: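 Mean single-electrode burst duration (first to last spike), averaged over bursting electrodes per well, then integrated as area-under-curve across recordings at days 5, 7, 9 and 12. Rat cortical cultures on MEAs, compound present from plating, refreshed at feeds.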

[3] = CCTE_Shafer_MEA_dev_interburst_interval_mean: CCTE's Neural Network Formation Assay for Mean Interburst Interval, Shafer Lab (AID 2284046);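 also: well-mean interburst interval of bursting electrodes as AUC over four recording days; curve fitted for decrease in interburst interval relative to DMSO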
Summary of the method: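 Developing rat cortical networks on 48-well MEAs receive compound from the day of plating. Burst intervals from each active electrode are averaged per well, and AUC over the recording days is fitted in the negative direction against DMSO.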

[4] = CCTE_Shafer_MEA_dev_inter_network_spike_interval_mean: CCTE's Neural Network Formation Assay for Mean Inter-network Spike Interval, Shafer Lab (AID 2284047);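 as to AC50: potency for a decrease in mean inter-network spike interval below DMSO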
Summary of the method: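 Rat cortical cultures, 1.5 x 10^5 cells/well on 48-well MEA plates; continuous exposure days 0–12, medium and compound refreshed DIV 5, 9. Mean time between consecutive network-spike peaks; AUC across DIV 5/7/9/12; DMSO baseline, negative fitting direction.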

[5] = CCTE_Shafer_MEA_dev_network_spike_number: CCTE's Neural Network Formation Assay for Number of Network Spikes, Shafer Lab (AID 2284048);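 also: synchronized bursts across electrodes counted on days 5 7 9 12 and integrated as AUC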;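 as to AC50: fit as a loss of signal meaning fewer network spikes than DMSO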
Summary of the method: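 Number of network spikes (coordinated firing across electrodes) recorded on days 5, 7, 9 and 12 and summarised as area under the curve. Rat cortical cultures on MEA, continuous compound exposure with full medium/treatment exchange at DIV 5 and 9.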

[6] = CCTE_Shafer_MEA_dev_network_spike_peak: CCTE's Neural Network Formation Assay for Mean Number of Electrodes in Network Spike, Shafer Lab (AID 2284049);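 as to AC50: fitted for loss of signal meaning fewer electrodes in network spikes than DMSO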
Summary of the method: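 Rat cortical primary culture, 1.5 x 10^5 cells/well, 48-well MEA (16 electrodes/well). Dosing day 0 through DIV 12, full media/compound exchange DIV 5, 9. AxIS adaptive spike detection; AUC over days 5/7/9/12; loss-of-signal vs DMSO.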

[7] = CCTE_Shafer_MEA_dev_spike_duration_mean: CCTE's Neural Network Formation Assay for Mean Spike Duration, Shafer Lab (AID 2284051);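 also: mean network spike duration pooled as area under curve over DIV 5 to 12 recordings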;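 as to AC50: potency for a decrease in mean network spike duration versus DMSO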
Summary of the method: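 Readout is the average length of network spikes, clustered firing across electrodes, summed over DIV 5, 7, 9 and 12 as area under the curve. Neurons from rat cortex developed networks on MEA plates under continuous 12-day exposure.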

[8] = CCTE_Shafer_MEA_dev_network_spike_duration_std: CCTE's Neural Network Formation Assay for Standard Deviation of Network Spike Duration, Shafer Lab (AID 2284052);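 also: hits are decreases in network spike duration SD versus DMSO vehicle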
Summary of the method: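 Read-out is the trapezoidal area-under-the-curve across recordings made on days 5, 7, 9 and 12, fitted in the negative direction against DMSO baseline. Neurons were primary rat cortical cells treated from day 0, with treatment renewed at each feed.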

[9] = CCTE_Shafer_MEA_dev_per_network_spike_spike_percent: CCTE's Neural Network Formation Assay for Percent of Spikes in a Network Spike, Shafer Lab (AID 2284054)
Summary of the method: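 Metric: fraction of spikes falling in a 0.05 s window at network-spike peaks. Recordings were made on days 5, 7, 9 and 12 and collapsed by trapezoidal AUC. Cultures were rat cortical neurons on MEA plates, dosed continuously from plating, re-dosed at media changes.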

DIO2 (gene 1734) = experiment: CCTE_GLTED_hDIO2: CCTE's human Deiodinase 2 (DIO2) Inhibition Assay, Great Lakes Toxicology and Ecology Division (GLTED) Lab (AID 2284050; active = hit-call score of the fitted dose curve at least 0.9, where 1 is the maximum)
Summary of the method: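 Iodide released by human deiodinase 2 over 3 h with test chemical, measured spectrophotometrically via Sandell-Kolthoff cerium/arsenic reaction. Run n=3; inhibition referenced to DMSO.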

Measured: AC50

O=C(F)C(F)(F)C(F)(F)C(F)(F)C(=O)F
not listed: DIO2 (gene 1734)
inactive: all other assays above

O=C(OC(=O)C(F)(F)C(F)(F)F)C(F)(F)C(F)(F)F
not listed: DIO2 (gene 1734)
inactive: all other assays above

O=C(F)C(F)(F)C(F)(F)C(F)(F)C(F)F
not listed: DIO2 (gene 1734)
inactive: all other assays above

NC(=NCCCCCCN=C(N)/N=C(\N)Nc1ccc(Cl)cc1)/N=C(\N)Nc1ccc(Cl)cc1
active: DIO2 (gene 1734) 13000 nM

O=C1NS(=O)(=O)c2ccccc21
not listed: DIO2 (gene 1734)
inactive: all other assays above

CCCCCCCCCCCC
active: DIO2 (gene 1734) 24500 nM

CCCCCCCCCC=CCC1CC(=O)OC1=O (stereo not given)
active: DIO2 (gene 1734) 64300 nM

CCCCCCCCCCCCOS(=O)(=O)O
active: DIO2 (gene 1734) 101000 nM

O=P(O)(O)CCC(F)(F)C(F)(F)C(F)(F)C(F)(F)C(F)(F)C(F)(F)F
not listed: [1] | DIO2 (gene 1734)
inactive: all other assays above

COC(=O)C(F)(F)C(F)(F)C(F)(F)C(F)(F)C(F)(F)F
not listed: [1] | DIO2 (gene 1734)
inactive: all other assays above

CCCCCCCCCCCCOC(=O)c1cc(O)c(O)c(O)c1
active: DIO2 (gene 1734) 82000 nM

O=CC(F)(F)C(F)(F)C(F)(F)C(F)F
not listed: DIO2 (gene 1734)
inactive: all other assays above

NC(C(F)(F)F)C(F)(F)F
not listed: DIO2 (gene 1734)
inactive: all other assays above

COC(=O)C(F)(F)C(F)(F)C(F)(F)F
not listed: DIO2 (gene 1734)
inactive: all other assays above

FC(F)=C(F)C(F)(F)C(F)(F)C(F)(F)C(F)F
not listed: [1] | DIO2 (gene 1734)
inactive: all other assays above

O=C(O)C(F)(F)OC(F)(F)C(F)(F)OC(F)(F)C(F)(F)OC(F)(F)C(F)(F)C(F)(F)C(F)(F)F
active: DIO2 (gene 1734) 60500 nM
not listed: [1]
inactive: all other assays above

O=P(O)(O)CCC(F)(F)C(F)(F)C(F)(F)C(F)(F)C(F)(F)C(F)(F)C(F)(F)C(F)(F)F
inactive: [2] | [4] | [8]
active: [1] 2390 nM | [3] 8600 nM | [5] 4290 nM | [6] 4220 nM | DIO2 (gene 1734) 146000 nM | [7] 7740 nM | [9] 5380 nM

OCC(F)(F)C(F)(F)C(F)(F)C(F)(F)C(F)(F)C(F)(F)C(F)(F)C(F)(F)C(F)(F)C(F)(F)C(F)(F)F
inactive: [1] | [2] | [3] | [4] | [5] | [6] | [7] | [8] | [9]
active: [1] 6730 nM | [3] 26400 nM | [6] 8240 nM | [7] 6130 nM | [9] 9080 nM

O=C(O)CCC(F)(F)C(F)(F)C(F)(F)C(F)(F)C(F)(F)F
not listed: DIO2 (gene 1734)
inactive: all other assays above

Nc1ccn([C@@H]2O[C@H](CO)[C@@H](O)C2O)c(=O)n1 (stereo not given in full)
active: [1] 333 nM | [2] 856 nM | [3] 695 nM | [5] 125 nM | [6] 329 nM | [7] 358 nM | [8] 239 nM | [9] 119 nM
inactive: [4]

CN(CCO)S(=O)(=O)C(F)(F)C(F)(F)C(F)(F)C(F)(F)C(F)(F)C(F)(F)C(F)(F)C(F)(F)F
not listed: DIO2 (gene 1734)
inactive: all other assays above

CC(C)c1c(C(=O)Nc2ccccc2)c(-c2ccccc2)c(-c2ccc(F)cc2)n1CC[C@@H](O)C[C@@H](O)CC(=O)O
active: [1] 9.22 nM | [2] 10.5 nM | [3] 8.32 nM | [4] 7.22 nM | [5] 5.74 nM | [6] 6.41 nM | [7] 4.74 nM | [8] 2.68 nM | [9] 8.21 nM

CN(C)CCOC(c1ccccc1)c1ccccc1
active: [1] 4330 nM | [6] 10000 nM | [7] 10000 nM | [9] 14000 nM
not listed: DIO2 (gene 1734)
inactive: all other assays above

O=C(C=C(O)C(F)(F)F)C(F)(F)F
not listed: DIO2 (gene 1734)
inactive: all other assays above

C=CC(F)(F)C(F)(F)C(F)(F)C(F)(F)F
not listed: DIO2 (gene 1734)
inactive: all other assays above

Cc1cc(Cc2cc(C)cc(C(C)(C)C)c2O)c(O)c(C(C)(C)C)c1
active: DIO2 (gene 1734) 97600 nM

O=C(CCCN1CCC(O)(c2ccc(Cl)cc2)CC1)c1ccc(F)cc1
inactive: [4]
active: [1] 1650 nM | [2] 1290 nM | [3] 3120 nM | [5] 568 nM | [6] 2020 nM | [7] 1780 nM | [8] 1880 nM | [9] 2980 nM

CN(Cc1cnc2nc(N)nc(N)c2n1)c1ccc(C(=O)N[C@@H](CCC(=O)O)C(=O)O)cc1
active: [1] 20.9 nM | [2] 72.8 nM | [3] 136 nM | [4] 30.8 nM | [5] 25.8 nM | [6] 27.9 nM | [7] 34.3 nM | [8] 42.2 nM | [9] 25.3 nM

CC(=O)Nc1ccc(O)cc1
inactive: [1] | [2] | [3] | [4] | [5] | [6] | [7] | [8] | [9]
active: [1] 82.4 nM | [2] 22500 nM

O=CC(F)(F)C(F)(F)C(F)(F)F
not listed: DIO2 (gene 1734)
inactive: all other assays above

FCOC(C(F)(F)F)C(F)(F)F
not listed: DIO2 (gene 1734)
inactive: all other assays above

O=C(CC(=O)C(F)(F)C(F)(F)C(F)(F)F)c1cccs1
active: [1] 8130 nM | [3] 5430 nM | [6] 7420 nM | [7] 7700 nM | [9] 3480 nM
inactive: [2] | [4] | [5] | [8]

Source: PubChem BioAssay (EPA / NIEHS)
